High-throughput results as filed in PubChem.
In the library only some 21% were active in any assay of this set; here they are far more common.
HCV inhibitor – inhibitors of hepatitis C virus infection | Huh7.5.1 HCVcc-Cre infection, luciferase reporter, 44 h | Potency, µM (titrated, usually from 41.8 µM), actives largely listed as inhibitors | 340,000 tested, 3.4% active | AID 651820
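A cell-based infection assay in which seeded cells (1,000 per well) receive test compound after 4 h, are inoculated with HCVcc-Cre at approximately 0.5 moi, and are incubated 44 h before luminescence detection.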
Shiga inhibitor – Shiga toxin inhibition | 290,000 tested, 9.2% active | Vero cells, Shiga toxin protein synthesis inhibition reporter | inhibition, % at 38.7 µM | AID 2315; in the data active means inhibition mostly above about 28%, no sharp cut-off; inactive means mostly below about 43%
Pf growth 96h – P. falciparum growth inhibition at 96 hours; Potency, µM (top dose mostly 28.7 µM), most hits filed as inhibitors; 320,000 tested, 6.9% active; P. falciparum luciferase reporter growth, 96 h
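Two-generation exposure (96 h) targets delayed-death phenotype. Reporter parasites carrying integrated firefly luciferase, in red cells at 2% hematocrit and 0.05% parasitemia final, kept at 37 C, 5% CO2; luminescence loss indicates inhibition.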
Cycloheximide cs – counter-screen hit for Shiga toxin inhibitors, cycloheximide | max response, % | 300,000 tested, 12% active | cell reporter, cycloheximide protein synthesis inhibition counterscreen; in the data active means max response mostly above about 13%, no sharp cut-off; inactive means mostly below about 14%; further: read at 38.3 µM for the half of the compounds with a filed dose
Pf growth 48h – P. falciparum growth inhibition at 48 hours (one generation). P. falciparum luciferase growth in erythrocytes, 48 h. Potency, µM (highest dose often 28.7 µM), usual class: inhibitors. 310,000 tested, 5.9% active. AID 504832
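Firefly luciferase activity from engineered P. falciparum reports growth; inhibitors lower the luminescent signal. Cultures contained 2% hematocrit erythrocytes at 0.1% final parasitemia.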
HCMV inh – human cytomegalovirus inhibition; AID 1259415; 410,000 tested, 4.5% active; HFF cells, HCMV-luciferase reporter, 72 h; stronger effect = lower value; activity change, negative = inhibition, % at 57.5 µM; in the data active means activity change below about -60%; inconclusive means no clear call, values can overlap the other calls; inactive means above about -39%
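Two compound doses tested in HFFs infected with HCMV-luciferase, MOI 1 PFU/cell, 72 h at 37C. Lysate luminescence read with OneGlo; data normalized against buffer-only and 10uM Salinomycin inhibitor controls.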
Of the large screens only hits and unclear results are named; the others gave an inactive call. Unless noted, the call rests on the fitted dose curve; in most records, active means well fitted inhibition curve with a large enough effect; inconclusive means small, poorly fitted or top-dose-only effect, or another doubt; inactive means no such curve, though single readings can be large or run the other way.

O=C(O)c1ccc2c(c1)C(=O)N([C@H](Cc1ccc3ccccc3c1)C(=O)O)C2=O	none (no result: HCV inhibitor, HCMV inh)
CC(C)(C)NC(=O)CCc1nnc(Cc2c[nH]c3ccccc23)o1	Pf growth 96h inconclusive, Cycloheximide cs 12
O=C(Oc1cccnc1)c1ccccc1[N+](=O)[O-]	Pf growth 96h inconclusive
O=C(Nc1cccc(-c2cccc(F)c2)c1)C1CCN(CC2CCOC2)CC1 (centres undefined)	HCV inhibitor inconclusive, Pf growth 48h inconclusive
O=C(Nc1cccc(-c2cccc(Cl)c2)c1)C1CCN(CC2CCOC2)CC1 (centres undefined)	HCV inhibitor 10µM, Pf growth 48h 8.3µM, HCMV inh inconclusive
O=C(Nc1ccc(Cl)cc1)Nc1nccs1	HCV inhibitor inconclusive, Shiga inhibitor 47, Cycloheximide cs 30
CCOC(=O)[C@H](CCc1ccccc1)N[C@@H](C)C(=O)N1[C@H](C(=O)O)C[C@H]2CCCC[C@@H]21	none (no result: HCV inhibitor, Shiga inhibitor, Cycloheximide cs, HCMV inh)
Cc1ccc2c(cnn2C(=O)CCC(=O)NCc2cccc(Cl)c2)c1	none
Oc1ccc(/C=N/NC(=S)Nc2cccnc2)c(O)c1O	Pf growth 96h inconclusive, Pf growth 48h inconclusive
Cc1nnc(N/N=C/c2cccc(C(F)(F)F)c2)n1N	Pf growth 96h 15µM
Cc1[nH]c2ccccc2c1C(O)CN1CCC2(CC1)OCCO2 (centres undefined)	none
O=C(O)c1ccc(/C=N/Nc2ncc(Cl)cc2Cl)cc1	Shiga inhibitor 65
CC(C)CNS(=O)(=O)c1ccc(CCC(=O)Nc2cc(Cl)ccc2Oc2ccccc2)cc1	HCV inhibitor inconclusive, Pf growth 96h 4.1µM (no result: Pf growth 48h)
Cc1ccc2oc(C(=O)Nc3c(C(=O)Nc4ccccc4)oc4ccccc34)cc(=O)c2c1	none (no result: HCV inhibitor, Shiga inhibitor, Pf growth 96h, Cycloheximide cs, Pf growth 48h)
Cc1ccc(-c2nnc3c4ccccc4c(-c4ccccc4)nn23)cc1	none (no result: HCV inhibitor, Shiga inhibitor, Pf growth 96h, Cycloheximide cs, Pf growth 48h)
CCC(=O)N(C1=C(NC(C)C)C(=O)c2ccccc2C1=O)C(C)C	Pf growth 96h 0.066µM, Pf growth 48h 0.13µM, HCMV inh inconclusive
O=C(COc1cccc(C(F)(F)F)c1)Nc1cccnc1	HCMV inh -85
CCOC(=O)Nc1ccc2c(c1)Cc1cc([N+](=O)[O-])ccc1-2	HCV inhibitor inconclusive, HCMV inh -90 (no result: Shiga inhibitor, Pf growth 96h, Cycloheximide cs, Pf growth 48h)
Cn1c(CN2CCN(C(=O)c3ccc(F)cc3)CC2)nc2cc([N+](=O)[O-])ccc21	Pf growth 96h 13.1µM, Pf growth 48h inconclusive
NNC(=O)CSc1cccc2cccnc12	none
O=C(Nc1ccccc1C(=O)N1CCN(Cc2ccccc2)CC1)c1ccc(F)cc1	Pf growth 48h inconclusive
Cc1ccc2nc(Cl)c(/C=N/Nc3ccc(C(=O)O)cc3)cc2c1	Cycloheximide cs 32
Cc1cc(N2C(=O)C3C4C=CC(C4)C3C2=O)ccc1NC(=O)c1cccs1 (centres undefined)	none
O=C(O)CSCCn1cccn1	Pf growth 96h 13µM
O=C(O)c1cccc(Nc2ccnc(Nc3cccc(C(=O)O)c3)n2)c1	Shiga inhibitor 78.7, Cycloheximide cs 29.1 (no result: Pf growth 48h)
CCc1cc(C=NC2CCCCC2)c(O)s1	Shiga inhibitor 118.6, Pf growth 96h inconclusive, Cycloheximide cs 66.5
O=C(NCCc1ccc(F)cc1)Nc1ccccc1Cl	Shiga inhibitor 55, Cycloheximide cs 26, Pf growth 48h inconclusive, HCMV inh -63
Cc1nnc(NC(=O)CN2CCN(Cc3ccccc3)CC2)s1	none
COc1ccc(-c2cc3nc(-c4ccccc4)cc(N4CCN(C(C)=O)CC4)n3n2)cc1	none (no result: HCV inhibitor, Shiga inhibitor, Pf growth 96h, Cycloheximide cs, Pf growth 48h)
CC1=C/C(=N\NC(=S)NCCc2ccccc2)CC(C)(C)C1	Shiga inhibitor 82, Cycloheximide cs 23
CCc1ccc(OCC(=O)NNC(=O)c2cc(S(=O)(=O)N(C)C)ccc2N2CCCC2)cc1	none (no result: Shiga inhibitor, Cycloheximide cs)
Brc1ccc(-c2ncc3ccccn23)cc1	Shiga inhibitor 88, Cycloheximide cs 60
Nc1nc(Nc2cccc(Cl)c2)nc(NCc2ccco2)c1[N+](=O)[O-]	HCV inhibitor inconclusive, Pf growth 96h inconclusive, Cycloheximide cs 34, Pf growth 48h inconclusive
COc1ccc(/C=C/C(=O)NNc2cc(=O)n(C)c(=O)n2C)cc1OC	none
CC1(C(=O)Nc2ccc(S(=O)(=O)Nc3ncccn3)cc2)CCCC1	none (no result: Shiga inhibitor, Pf growth 96h, Cycloheximide cs, Pf growth 48h)
N#Cc1ccc(COn2nnc3ccccc32)cc1	Cycloheximide cs 31
COC(=O)N1C(=O)[C@](c2ccccc2)(C2CCCC2)N1C(=O)OC	Cycloheximide cs 19
CC1CC(C)CN(C(=O)CNC(=O)c2ccc3ccccc3c2)C1 (centres undefined)	Cycloheximide cs 18
Cc1ccc(CSc2nnc(SCC(=O)N/N=C/C=C/c3ccccc3[N+](=O)[O-])s2)cc1	Shiga inhibitor 48, Cycloheximide cs 21, HCMV inh -78
CN(C)C(CNC(=O)c1ccc2ccccc2c1)c1ccco1 (centres undefined)	Shiga inhibitor 77, Cycloheximide cs 32
O=C(c1cccc(S(=O)(=O)N2CCc3ccccc32)c1)N1CCN(CCO)CC1	none (no result: Shiga inhibitor, Pf growth 96h, Cycloheximide cs, Pf growth 48h)
CC(=O)Nc1sc2c(c1C(c1ccc(Cl)cc1)N1CCOCC1)CCCC2 (centres undefined)	Pf growth 96h 1.3µM, HCMV inh -94 (no result: Pf growth 48h)
Cc1ccc(C)c(N(CC(=O)NC2CCCC2)C(=O)c2cc3cc4cc(C)ccc4nc3s2)c1	HCV inhibitor 22µM, Pf growth 96h inconclusive, Pf growth 48h inconclusive
COc1cccc(-n2c(SCc3ccccc3C)nc3c([nH]c4ccccc43)c2=O)c1	none (no result: HCV inhibitor, Shiga inhibitor, Pf growth 96h, Cycloheximide cs, Pf growth 48h)
COC(=O)c1ccccc1S(=O)(=O)N(Cc1cc2ccc(OC)cc2[nH]c1=O)CC1CCCO1 (centres undefined)	Pf growth 96h inconclusive
COc1ccc(S(=O)(=O)N2CCC(C(=O)NC3CCCCC3C)CC2)cc1 (centres undefined)	none
O=C1C(=O)N(CCS(=O)(=O)c2ccccc2)c2ccc(Cl)cc21	Pf growth 96h inconclusive, Pf growth 48h inconclusive
CCC(=O)NC(=S)Nc1ccc(S(=O)(=O)NC(C)C)cc1	Pf growth 96h inconclusive, HCMV inh -110
CCOC(=O)c1c(N)sc2c1CCC(CC)C2 (centres undefined)	none (no result: Pf growth 48h)
CCCCNS(=O)(=O)c1cc(-c2nn(C)c(=O)c3ccccc23)ccc1C	HCV inhibitor inconclusive, Pf growth 48h 13µM
Cc1ccccc1NC(=O)CN1C(=O)CCn2nc(-c3cccn3C)cc21	none (no result: HCV inhibitor, Shiga inhibitor, Pf growth 96h, Cycloheximide cs, Pf growth 48h)
NC(=O)c1ccccc1NC(=O)c1ccc2ccccc2c1	HCV inhibitor inconclusive, Shiga inhibitor 79, Cycloheximide cs 57
O=C(c1cccc(S(=O)(=O)N2CCc3ccccc3C2)c1)N1CCN(c2ccc(O)cc2)CC1	HCV inhibitor inconclusive, Pf growth 96h inconclusive, Pf growth 48h inconclusive, HCMV inh -65
O=C(O)c1ccc(N/N=C/c2ccncc2)cc1	Shiga inhibitor 35, Cycloheximide cs 25
